Compounds without any hit were thinned out: in the full panel of roughly 83,000, 20% have a hit.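 Values shown are percent growth following 48 h exposure of cells in 96-well plates to a single concentration of compound; below 10 was considered active.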 Active and inactive are the calls of the source.
How the values were obtained:
Experiment in all cases: NCI-60 one-dose screen, 48 h (100 = growth as untreated, 0 = no growth, -100 = all killed)
Settings in all cases: 10 µM unless noted
NCI-H23 lung = system: NCI-H23 lung
NCI-H226 lung = system: NCI-H226 lung
NCI-H322M lung = system: NCI-H322M lung
HOP-62 NSCLC = system: HOP-62 NSCLC
NCI-H460 lung = system: NCI-H460 lung
HOP-92 NSCLC = system: HOP-92 NSCLC
NCI-H522 lung = system: NCI-H522 lung
A549/ATCC NSCLC = system: A549/ATCC NSCLC
786-0 renal = system: 786-0 renal
COLO 205 colon = system: COLO 205 colon
DU-145 prostate = system: DU-145 prostate
K-562 leukemia = system: K-562 leukemia
MALME-3M melanoma = system: MALME-3M melanoma
MDA-MB-231 breast = system: MDA-MB-231 breast
RXF 393 renal = system: RXF 393 renal
SF-268 CNS = system: SF-268 CNS
SF-295 CNS = system: SF-295 CNS
SF-539 CNS = system: SF-539 CNS
UACC-257 melanoma = system: UACC-257 melanoma
M14 melanoma = system: M14 melanoma

Structure (SMILES)	growth (NCI-H23 lung)	growth (NCI-H226 lung)	growth (NCI-H322M lung)	growth (HOP-62 NSCLC)	growth (NCI-H460 lung)	growth (HOP-92 NSCLC)	growth (NCI-H522 lung)	growth (A549/ATCC NSCLC)	growth (786-0 renal)	growth (COLO 205 colon)	growth (DU-145 prostate)	growth (K-562 leukemia)	growth (MALME-3M melanoma)	growth (MDA-MB-231 breast)	growth (RXF 393 renal)	growth (SF-268 CNS)	growth (SF-295 CNS)	growth (SF-539 CNS)	growth (UACC-257 melanoma)	growth (M14 melanoma)
Clc1cccc(NCOOC2(OOCNc3cccc(Cl)c3)CCCCCC2)c1	69% (inactive)	102% (inactive)	96.2% (inactive)	87.4% (inactive)	102% (inactive)	57.5% (inactive)	81.6% (inactive)	92.8% (inactive)	47.3% (inactive)	113% (inactive)	103% (inactive)	32.6% (inactive)	97% (inactive)	103% (inactive)	114% (inactive)	94.3% (inactive)	90.4% (inactive)	86.8% (inactive)	112% (inactive)	97.3% (inactive)
CCN(CCO)C(Cc1ccccc1)c1ccccc1 (stereo not given)	93.1% (inactive)	101% (inactive)	106% (inactive)	96.5% (inactive)	104% (inactive)	100% (inactive)	87.9% (inactive)	103% (inactive)	105% (inactive)	102% (inactive)	105% (inactive)	107% (inactive)	96.5% (inactive)	101% (inactive)	106% (inactive)	101% (inactive)	95.5% (inactive)	106% (inactive)	114% (inactive)	89% (inactive)
COC(=O)[C@@H](C)C[C@H](Cc1ccccc1)NC(=O)c1csc([C@@H](C[C@H](C(C)C)N(C)C(=O)C2(NC(=O)[C@H]3CCCCN3C)CCC2)OC(C)=O)n1	18.6% (inactive)	48.7% (inactive)	43.6% (inactive)	18.8% (inactive)	4.21% (active)	2.26% (active)	-13.8% (active)	15.2% (inactive)	20.9% (inactive)	-59.1% (active)	2.83% (active)	2.16% (active)	67.1% (inactive)	-13.6% (active)	82.9% (inactive)	17.6% (inactive)	6.3% (active)	-10.9% (active)	60.2% (inactive)	5.56% (active)
CN(CCCCN(C)CCOS(C)(=O)=O)CCOS(C)(=O)=O	84% (inactive)	75% (inactive)	105% (inactive)	84.7% (inactive)	35.2% (inactive)	86.3% (inactive)	81.3% (inactive)	78.9% (inactive)	100% (inactive)	74.2% (inactive)	96.7% (inactive)	93.3% (inactive)	86.9% (inactive)	79.7% (inactive)	90.1% (inactive)	66.4% (inactive)	109% (inactive)	47.2% (inactive)	82.3% (inactive)	76.4% (inactive)
COc1ccc(C(=O)c2cc(OC)c(OC)c(OC)c2)cc1OC(C)=O	31% (inactive)	102% (inactive)	42% (inactive)	25.2% (inactive)	7.92% (active)	50.9% (inactive)	10.3% (inactive)	22.4% (inactive)	26.5% (inactive)	16.3% (inactive)	4.78% (active)	10.4% (inactive)	78% (inactive)	33.8% (inactive)	49.3% (inactive)	41.9% (inactive)	15.4% (inactive)	6.23% (active)	55.7% (inactive)	4.11% (active)
COc1cc(C=Nc2cc(Cl)cc(Cl)c2)ccc1N(CCCl)CCCl	80.1% (inactive)	76.4% (inactive)	92.8% (inactive)	95.7% (inactive)	13.7% (inactive)	77.3% (inactive)	-84.3% (active)	91.9% (inactive)	107% (inactive)	76.9% (inactive)	98.2% (inactive)	84.6% (inactive)	74.9% (inactive)	65.5% (inactive)	82% (inactive)	93% (inactive)	80.8% (inactive)	89.3% (inactive)	100% (inactive)	92.2% (inactive)
CNC(=O)Oc1ccc(C(C)(C)C)cc1OC(=O)NC	100% (inactive)	93.6% (inactive)	112% (inactive)	88.7% (inactive)	102% (inactive)	95.2% (inactive)	84.8% (inactive)	90.5% (inactive)	89.4% (inactive)	87% (inactive)	105% (inactive)	97.6% (inactive)	104% (inactive)	105% (inactive)	108% (inactive)	105% (inactive)	98.6% (inactive)	103% (inactive)	92% (inactive)	93.3% (inactive)
COc1ccc([As]=[As]c2ccc(OC)c(NCS(=O)(=O)O)c2)cc1NCS(=O)(=O)O (stereo not given)	23.3% (inactive)	61.9% (inactive)	95.6% (inactive)	39.7% (inactive)	88.2% (inactive)	-21.9% (active)	-32.9% (active)	69.4% (inactive)	-46.4% (active)	2.8% (active)	43.1% (inactive)	-2.74% (active)	-44.6% (active)	4.41% (active)	-17.9% (active)	17.8% (inactive)	80% (inactive)	2.54% (active)	27.6% (inactive)	19.2% (inactive)
COC1CC2c3ccccc3C1C(C)=[N+]2C (stereo not given)	89.3% (inactive)	90.8% (inactive)	99.5% (inactive)	110% (inactive)	106% (inactive)	98.7% (inactive)	79.8% (inactive)	96% (inactive)	98.9% (inactive)	120% (inactive)	110% (inactive)	110% (inactive)	88.7% (inactive)	99.5% (inactive)	98% (inactive)	107% (inactive)	94.2% (inactive)	102% (inactive)	95.6% (inactive)	103% (inactive)
Cc1cc(C)c(CBr)c(C)c1	100% (inactive)	92.8% (inactive)	92.4% (inactive)	104% (inactive)	109% (inactive)	87.5% (inactive)	90.2% (inactive)	95.1% (inactive)	99.2% (inactive)	107% (inactive)	107% (inactive)	107% (inactive)	99.3% (inactive)	106% (inactive)	100% (inactive)	105% (inactive)	101% (inactive)	93.5% (inactive)	96.8% (inactive)	109% (inactive)
ClC1=C(Cl)C(Cl)(C2(Cl)C(Cl)=C(Cl)C(Cl)=C2Cl)C(Cl)=C1Cl	-14.4% (active)	-81.5% (active)	98.3% (inactive)	60.4% (inactive)	67.6% (inactive)	-63.5% (active)	-68.2% (active)	45% (inactive)	-66.4% (active)	-68.6% (active)	-43.1% (active)	-24.6% (active)	-67.5% (active)	-29.3% (active)	-83.2% (active)	-46.4% (active)	89.6% (inactive)	-59% (active)	-60.4% (active)	-57.6% (active)
Fc1ccc(N2COOC3(OOC2)C2CC4CC(C2)CC3C4)cc1	69.4% (inactive)	105% (inactive)	91.1% (inactive)	83.6% (inactive)	101% (inactive)	29% (inactive)	85.2% (inactive)	90.2% (inactive)	12.6% (inactive)	116% (inactive)	90.8% (inactive)	26.7% (inactive)	106% (inactive)	95.5% (inactive)	115% (inactive)	91.5% (inactive)	87.5% (inactive)	82.5% (inactive)	89.6% (inactive)	89.5% (inactive)
COC(=O)[C@@]1(C)CC[C@]2(C)CC[C@]3(C)C4=CC(=O)c5c(cc(O)c(O)c5C)[C@]4(C)CC[C@@]3(C)[C@@H]2C1	46.9% (inactive)	51.1% (inactive)	70.6% (inactive)	71.7% (inactive)	31.8% (inactive)	49.2% (inactive)	38.5% (inactive)	38.6% (inactive)	78.6% (inactive)	71.5% (inactive)	67.1% (inactive)	49% (inactive)	106% (inactive)	61.4% (inactive)	85% (inactive)	61.7% (inactive)	49.8% (inactive)	78% (inactive)	41.9% (inactive)	66.4% (inactive)
O=C1NC(=O)C(=Cc2cccn2CCCCCn2c3ccccc3c(=O)c3ccccc32)C(=O)N1	96.3% (inactive)	99.1% (inactive)	98.3% (inactive)	102% (inactive)	108% (inactive)	90.4% (inactive)	90.5% (inactive)	100% (inactive)	99% (inactive)	114% (inactive)	113% (inactive)	89.1% (inactive)	119% (inactive)	116% (inactive)	110% (inactive)	102% (inactive)	99.4% (inactive)	102% (inactive)	104% (inactive)	102% (inactive)
Fc1c[c-]c(-c2ccccn2)c(F)c1.[CH3-].[Pt+2].c1ccc([PH+](c2ccccc2)c2ccccn2)cc1	0.331% (active)	-53.6% (active)	19.4% (inactive)	22.3% (inactive)	3.22% (active)	-25.6% (active)	-37.9% (active)	11.5% (inactive)	-1.65% (active)	-31.5% (active)	15.9% (inactive)	4.86% (active)	-75.5% (active)	-70.6% (active)	-64.8% (active)	22.8% (inactive)	5.67% (active)	-46.7% (active)	0.865% (active)	-30.4% (active)

— PubChem BioAssay (NCI)
